Source: PubChem BioAssay AID493087 (The Scripps Research Institute Molecular Screening Center, 2011)
The campaign covered roughly 340,000 compounds. About 240 (0.071%) were called active.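 The calls were made as follows: active = activation above the mean of all tested compounds plus 3 SD, set per screening campaign (cut at about 17% in these data); inactive = the rest.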 The full list was thinned out, with actives kept by preference.

target: Insulin-degrading enzyme (Homo sapiens) (UniProt P14735); experiment: enhanced cellular IDE Abeta cleavage – fluorescence polarization, HEK cells, FAbeta-B substrate, primary screen (AID 493087); conditions: at 5.96 µM, active compounds read high, 0% vehicle, 100% cell-free pure enzyme wells
Sequence (P14735 whole entry, looked up): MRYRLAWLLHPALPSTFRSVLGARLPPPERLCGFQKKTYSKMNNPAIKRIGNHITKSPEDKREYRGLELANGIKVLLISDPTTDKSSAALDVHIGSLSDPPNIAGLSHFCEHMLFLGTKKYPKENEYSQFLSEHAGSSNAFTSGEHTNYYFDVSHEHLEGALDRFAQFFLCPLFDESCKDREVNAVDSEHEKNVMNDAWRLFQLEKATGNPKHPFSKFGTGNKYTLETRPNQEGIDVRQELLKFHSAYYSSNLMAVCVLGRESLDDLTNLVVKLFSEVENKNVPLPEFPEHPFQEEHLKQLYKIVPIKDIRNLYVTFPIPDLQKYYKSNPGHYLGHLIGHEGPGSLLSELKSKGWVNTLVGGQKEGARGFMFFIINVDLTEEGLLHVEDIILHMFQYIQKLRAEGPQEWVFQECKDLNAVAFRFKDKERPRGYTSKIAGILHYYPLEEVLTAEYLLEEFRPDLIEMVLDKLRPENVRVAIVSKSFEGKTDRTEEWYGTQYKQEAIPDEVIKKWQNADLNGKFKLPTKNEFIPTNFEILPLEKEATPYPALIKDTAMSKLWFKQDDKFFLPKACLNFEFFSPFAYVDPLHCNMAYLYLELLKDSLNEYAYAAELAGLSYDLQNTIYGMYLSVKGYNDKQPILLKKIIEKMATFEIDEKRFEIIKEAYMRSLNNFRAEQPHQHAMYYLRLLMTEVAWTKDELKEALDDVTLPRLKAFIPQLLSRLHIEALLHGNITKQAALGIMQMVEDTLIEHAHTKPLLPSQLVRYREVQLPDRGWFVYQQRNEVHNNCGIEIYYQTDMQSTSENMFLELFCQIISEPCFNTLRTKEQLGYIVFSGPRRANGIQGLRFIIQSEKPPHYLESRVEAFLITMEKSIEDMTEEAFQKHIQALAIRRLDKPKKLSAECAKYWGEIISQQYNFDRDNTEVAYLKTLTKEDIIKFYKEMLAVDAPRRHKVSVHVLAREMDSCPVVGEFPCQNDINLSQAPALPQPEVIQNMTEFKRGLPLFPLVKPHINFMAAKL

activation, active:
Oc1ccc(C2Nc3cccc4cccc(c34)N2)cc1 19.4%
COc1cccc2sc(N(CCCN(C)C)C(=O)C(c3ccccc3)c3ccccc3)nc12 31%
Cc1ccccc1OC/C(O)=C(\C#N)c1nc2ccccc2[nH]1 22.2%
C#CCOCCOCCOCCNc1nc(N2CCN(C(=O)CCCCCCCCCCNC(=O)[C@H]([C@@H](C)CC)n3cc(CCCCN=C(N)N)nn3)CC2)nc(N2CCN(C(=O)CCCCCCCCCCNC(=O)[C@H](CO)n3cc(CCCSC)nn3)CC2)n1 58%
CCN(CC)CCCC(C)n1c2nc(=O)[nH]c(=O)c-2nc2cc(Cl)ccc21 (stereo unspecified) 75.3%
CCN1CCN(CCNC(=O)c2ccc(/C=C3/Sc4ccccc4N(Cc4cccc(C)c4)C3=O)cc2)CC1 24.8%
Cc1ccc(O)c(NC(=S)NC(=O)COc2ccc(Br)cc2)c1 18.1%

activation, inactive:
Cc1cc(C)c(S(=O)(=O)Nc2c(C)n(C)n(-c3ccccc3)c2=O)cc1[N+](=O)[O-] 0.96%
CCCC[C@@H]1CN=C(N)N1CCc1cc(C(F)(F)F)cc(C(F)(F)F)c1 5.76%
Cc1ccsc1C(=O)NC1CCCCC1C (stereo unspecified) -2.46%
O=C(Nc1cc2c3c(c1)C1CCCC1CN3CC1CCCC21)c1ccc([N+](=O)[O-])cc1 (stereo unspecified) 1.32%
Cc1ccc(CC(=O)N(C)CC(=O)N(CC(C)C)c2c(N)n(CC(C)C)c(=O)[nH]c2=O)cc1C -3.16%
O=C(N/C(=C\c1ccc(F)cc1)C(=O)N1CCCCCC1)c1ccccc1 5.73%
Cc1cccc(NC(=O)c2cccc(C(=O)Nc3cccc(C)c3C)n2)c1C -1.85%
CCOC(=O)C1CCCN(C(=O)c2ccc(CS(=O)(=O)c3ccc(Br)cc3)o2)C1 (stereo unspecified) -1.91%
CCc1nccn1S(=O)(=O)c1cccc([N+](=O)[O-])c1 6.7%
C#CCOCCOCCOCCNc1nc(N2CCOCC2)nc(N2CCN(C(=O)[C@H](Cc3ccc(O)cc3)n3cc(CCO)nn3)CC2)n1 -1.07%
COCCNC(=O)COc1ccccc1C 3.83%
COc1ccc(C2=NOC(C(=O)NCc3ccco3)C2)cc1OC (stereo unspecified) -0.49%
CCSc1nc(=S)n(CC)c(C)c1C(C)=O -2.33%
C=CCn1c(=O)c(C(=O)NCc2ccc3c(c2)OCO3)c(O)c2ccccc21 3.17%
O=C(Nc1nn(Cc2ccccc2F)cc1Br)c1cccs1 2.02%
C#CCOCCOCCOCCNc1nc(N2CCN(C(=O)Cn3cc(CCCCN)nn3)CC2)nc(N2CCN(C(=O)[C@H](CCCCN)n3cc(CCC(=O)O)nn3)CC2)n1 -2.39%
Cc1cccc(NC(=O)CSc2nnc(CCNC(=O)OC(C)(C)C)o2)c1C -0.87%
COc1cc2ccccc2cc1C(=O)N(CCN(C)C)c1nc2c(F)cccc2s1 6.93%
O=C(NCc1ccncc1)C(=O)NCC1OCCN1S(=O)(=O)c1ccc(Br)cc1 (stereo unspecified) 1.15%
COC1C(CO)OC(n2cnc3c(=S)nc(N)[nH]c32)C1O (stereo unspecified) -9.08%
CN1CCN(C(=O)C(=O)c2cn(CC(=O)N3CCCC3)c3ccccc23)CC1 0.5%
COC(=O)c1sc2[nH]c(=S)n(N)c(=O)c2c1C 3.84%
COc1ccc(C2NC(=O)c3ccccc3N2)cc1 (stereo unspecified) 3.47%
C#CCOCCOCCOCCNc1nc(N2CCN(C(=O)Cn3cc(CCO)nn3)CC2)nc(N2CCN(C(=O)Cn3cc(CCCN=C(N)N)nn3)CC2)n1 -2.84%
CCCN(CC(=O)Nc1ccc(C(N)=O)cc1)CC(=O)Nc1ccccc1C 0.5%
CSc1nnnn1-c1c(C)cc(C)cc1C -3%
N#C/C(=C/c1cccc([N+](=O)[O-])c1)c1nnc2n1CCCCC2 1.53%
O=C(NCCCn1ccnc1)C(=O)NCC1OCCN1S(=O)(=O)c1cc(F)ccc1F (stereo unspecified) 4.73%
O=C(CNC(=O)OCc1ccccc1)Oc1cc2oc(=O)cc(-c3ccccc3)c2cc1Cl 3.87%
O=c1c([N+](=O)[O-])cccn1Cc1ccc(F)cc1Cl -1.28%
CC(=O)Nc1ccc(S(=O)(=O)NCC(=O)OCc2cc(=O)oc3ccc4ccccc4c23)cc1 3.05%
Cc1cccc(CCNC(=O)Cn2ncc3c([nH]c4ccc(C)cc43)c2=O)c1 4.1%
Cc1ccc(-c2nc(COC(=O)c3c(C)noc3C)cs2)cc1 -2.15%
CC(C)(C)C1C/C(=C/c2ccco2)C(=O)/C(=C/c2ccco2)C1 (stereo unspecified) -0.63%
Cc1cccc(C(=O)NC(=S)N2CCN(c3ccc([N+](=O)[O-])cc3)CC2)c1 7.97%
O=C(CN1CCN(c2cccc(Cl)c2)CC1)Nc1ccc(S(=O)(=O)N2CCOCC2)cc1 -1.02%
CC1CC(C)CN(CCCNC(=O)c2csc3c2CCCCC3)C1 (stereo unspecified) 0.64%
COc1ccc(N2CCN(C(=O)c3ccc(N4CCCCS4(=O)=O)cc3)CC2)cc1 1.3%
CN(C)C(=O)c1cc(Br)ccc1Cl 7.04%
CCOC(=O)C1(CCOc2ccccc2)CCN(Cc2cc(OC)c(O)cc2Cl)CC1 2.9%
Cc1noc(C)c1C(=O)OC(C)C(=O)Nc1ccc2c(c1)OCO2 (stereo unspecified) 0.42%
COc1cc(Cl)cc(C2NC(=O)NC(C)=C2C(=O)NCc2ccccc2)c1O (stereo unspecified) -1.41%
O=C(O)c1ccc(S(=O)(=O)N2CCC(Cc3ccccc3)CC2)cc1 -5.76%
COc1ccc(NS(=O)(=O)c2ccc(N3CCN(CCO)CC3)c([N+](=O)[O-])c2)cc1 4.53%
CN1CCC(=NNC(=O)CN(c2cccc(Cl)c2)S(C)(=O)=O)CC1 2.41%
O=C(CN1C(=O)NC(Cc2ccccc2)(Cc2ccccc2)C1=O)NCC1CCCCC1 2.02%
CCc1cc(=O)oc2cc(OCC(=O)N3CCCc4ccccc43)ccc12 -2.67%
O=C(CN1C(=O)CC(c2ccccc2)=Nc2ccccc21)NC1CCCCC1 1.38%
CC12CCCCC1=CC(=O)CC2 (stereo unspecified) 3.28%
Cc1ccc(S(=O)(=O)N2CC(C)N(S(C)(=O)=O)C2)cc1 (stereo unspecified) 2.36%
COCC1CCN(C(=O)CCc2nnc(C3(c4ccc(Cl)cc4)CCC3)o2)C1 (stereo unspecified) 0.92%
CCC(Cc1ccccc1)NS(=O)(=O)c1ccc2c(c1)NC(=O)CS2 (stereo unspecified) 4.18%
O=C(NCCCN1CCOCC1)c1ccc2c(c1)N(Cc1cccc(F)c1)C(=O)c1ccccc1S2 0.8%
CN1CCN(CCCNC(=O)c2ccc(/C=C3\Oc4ccccc4N(Cc4ccc(Cl)cc4)C3=O)cc2)CC1 -0.17%
CCC1CCCCN1C(=S)Nc1ccc(C(C)=O)cc1 (stereo unspecified) 1.79%
CCOC(=O)c1cc2c(=O)n3ccccc3nc2n(CC(C)C)c1=NC(=O)c1c(-c2c(F)cccc2Cl)noc1C 1.41%
CC1(C)CC(N2CCN(C(c3ccccc3)c3ccccc3)CC2)=CC(=[N+]2CCCCC2)C1 0.04%
Oc1c(CN2CCOCC2)ccc(CN2CCOCC2)c1O -3.83%
c1ccc2c(c1)CCc1snnc1-2 2.79%
NC1=NOC(=O)C1C1CCCCC1 (stereo unspecified) 5.24%
COC(=O)Nc1ccc(S(=O)(=O)N(C)CC(F)(F)C(F)F)cc1 3.58%
Brc1ccc(/C=N/N2CCN(C3c4ccccc4-c4ccccc43)CC2)s1 -7.03%
CCc1ccc(C(=O)NNC(=O)C2CCN(c3ncnc4sc(C)c(C)c34)CC2)cc1 -11.5%
COc1ccc(C(=O)NCCn2nc(C)cc2C)cc1OC1CCN(C(C)=O)CC1 1.62%
O=c1nc(N2CCOCC2)nc2n1CCO2 -0.31%
Cc1ccc(S(=O)(=O)/N=C(\CN2CCOCC2)N2CCOCC2)cc1 -5.66%
COc1cc2[nH]c(O)c(C=O)c2cc1OC -5.21%
COc1ccc(C(=O)Nc2cc(C)ccc2NC(=O)COc2ccccc2)cc1 0.16%
CCS(=O)(=O)c1ccc(O)c(NC(=O)COc2ccc(Cl)cc2)c1 0.73%
Cc1cc(C)n2nc(C(=O)Nc3cccc(S(=O)(=O)N4CCOCC4)c3)nc2n1 1.61%
COc1ccc([C@H]2CC(=O)C=C(/C=C/c3ccc(Cl)cc3)C2)cc1 3.83%
COCc1cc(C)n(CC(=O)NCC2CCCO2)c(=O)c1C#N (stereo unspecified) -1.81%
COc1ccc(CCNC(=O)COC(=O)C2CC2C)cc1 (stereo unspecified) 3.39%
O=C(CCCCCCCC(=O)N1CCCCC1)N1CCCCC1 -0.9%
